High-throughput results deposited in PubChem BioAssay by National Center for Advancing Translational Sciences (NCATS).
D3 antag = antagonists of human D3 dopamine receptor; max response, negative = inhibition, %; D3R cells, DiscoveRx beta-arrestin luminescence, antagonist mode; hits give low values; P35462; 2.5% of 360,000 active; in the data active = max response below about -50%; note: % is set by controls: 0 for no effect and ±100 for the full control effect
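Cells expressing the human receptor were seeded at 1500 cells/well, incubated overnight at 37 degrees C in 5% CO2, then exposed to library compounds with dopamine controls for 90 minutes at 37 degrees C before luminescent detection.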
D1 ag = human D1 receptor agonism | HEK293 T-REx D1 cells, calcium flux, agonist mode | 1% of 360,000 active | AID 504660 | activation, % at 2 µM | P21728; in the data active = activation above about 30%; note: 0% is about no effect
Target sequence (P21728 whole entry, looked up): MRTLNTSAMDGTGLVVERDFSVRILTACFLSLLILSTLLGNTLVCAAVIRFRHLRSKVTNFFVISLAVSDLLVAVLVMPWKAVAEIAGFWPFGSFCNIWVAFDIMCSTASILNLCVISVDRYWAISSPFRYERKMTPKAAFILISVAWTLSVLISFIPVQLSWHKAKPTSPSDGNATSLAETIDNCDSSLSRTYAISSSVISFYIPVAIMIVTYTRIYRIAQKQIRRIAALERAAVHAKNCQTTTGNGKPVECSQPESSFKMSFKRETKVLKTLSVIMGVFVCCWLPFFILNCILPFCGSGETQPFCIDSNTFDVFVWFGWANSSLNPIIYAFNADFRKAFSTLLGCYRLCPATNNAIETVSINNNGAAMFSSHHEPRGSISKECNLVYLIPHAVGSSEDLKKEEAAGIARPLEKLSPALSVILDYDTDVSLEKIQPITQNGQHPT
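Inducible HEK293 T-REx D1 cells, force-coupled to calcium signalling, were plated at 4000 cells/well with tetracycline and held overnight at 30 C. After no-wash calcium dye loading, compound-evoked calcium rise over 180 s flagged agonists.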
D1 PAM = potentiators of human D1 dopamine receptor | P21728 | HEK293 TREx D1 cells, calcium flux, dopamine EC20 potentiation | potentiation, % at 10 µM | 0.036% of 360,000 active | AID 504651; in the data active = potentiation above about 30%; note: 0% is about no effect
DRD3 agonist = activates the human D3 dopamine receptor | D3R DiscoveRx beta-arrestin cells, luminescence, 90 min | AID 652048 | P35462 | 0.58% of 410,000 active | max activation, %; in the data active = max activation above about 30%; note: 0% is about no effect
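Agonist-mode cell screen: cells plated at 1500/well and incubated overnight at 37 °C, then exposed to library compounds for 90 min at 37 °C. Detection reagent was added for 30–60 min at room temperature, and luminescence was read.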
D1 antag = antagonists of human D1 dopamine receptor; P21728; HEK293 TREx D1 cells, calcium flux, dopamine EC80; hits give low values; activity change, negative = inhibition, % at 10 µM; 3.2% of 360,000 active; AID 504652; in the data active = activity change below about -30%; note: % is set by controls: 0 for no effect and ±100 for the full control effect
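Tetracycline-induced HEK293 Trex D1 cells, force-coupled to calcium, dye-loaded; compounds added and read 180 s, then EC80 dopamine added and calcium flux tracked kinetically another 180 s.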
An asterisk follows results filed as active; ! = not confirmed by another sample. This is a sample that favours compounds with a hit; in the whole collection about 6.1% have one here.

For C[C@@H]1CN([C@@H](C)CO)S(=O)(=O)c2ccc(Br)cc2O[C@H]1CN(C)C(=O)c1ccccc1F the results were D3 antag -23 and DRD3 agonist -4.
Screening COc1ccccc1Nc1nc(C)cs1 returned D3 antag inconclusive, D1 ag 3, D1 PAM 3, DRD3 agonist 4 and D1 antag -3.
COc1cccc(N2CCN(C(=O)CCCCCNc3nc(=S)[nH]c4ccccc34)CC2)c1 was read as D3 antag 28, D1 ag 3, D1 PAM -1, DRD3 agonist 3 and D1 antag -22.
For CCN(CC)S(=O)(=O)c1ccc(Cl)c(C(=O)NC2CCN(Cc3ccccc3)CC2)c1 the results were D3 antag -65*, D1 ag 6, D1 PAM -5, DRD3 agonist -6 and D1 antag -8.
`CCOCCCNC(=O)CCCn1nc(C)n2c(cc3sccc32)c1=O` gave D3 antag -3, D1 ag -1, D1 PAM -7, DRD3 agonist 1 and D1 antag -39*.
Screening O=C(CNC(=O)Cc1ccccc1)NCC(=O)OCc1ccc(C(=O)c2ccccc2)cc1 returned D3 antag 17, D1 ag 4, D1 PAM 1, DRD3 agonist -17 and D1 antag -63*.
`O=C(Nc1nc2c(F)cc(F)cc2s1)C1CCN(C(=O)c2ccc(F)cc2)CC1` gave D3 antag 6, D1 ag 6, D1 PAM -5, DRD3 agonist 10 and D1 antag 0.
Screening CCOc1ccc(C(=O)Nc2cccc3ncccc23)cc1Br returned D3 antag -13, D1 ag 7, D1 PAM -1, DRD3 agonist -6 and D1 antag -5.
COC(=O)Cc1ccc(NC(=O)c2ccc3c(c2)C(=O)N(CC2CCCO2)C3=O)cc1 (stereo not given) was read as D3 antag 14, D1 ag 8, D1 PAM -9, DRD3 agonist 29 and D1 antag -3.
For Cc1ccc(CSCCNC(=O)c2cccc([N+](=O)[O-])c2)cc1 the results were D3 antag 0, D1 ag 19, D1 PAM -7, DRD3 agonist -9 and D1 antag -43*.
`CCc1ccc(/C=C2/SC(=S)N(CCC(=O)Nc3ccc(C(=O)O)cc3)C2=O)cc1` gave D1 ag 4, D1 PAM -3 and D1 antag -18.
For Cc1c(Cl)cccc1NC(=O)Cn1c(=O)cc(C)c2c(C)nn(-c3cccc(F)c3)c21 the results were D1 ag 1, D1 PAM -2, DRD3 agonist 3 and D1 antag 20.
For Cc1cccc(C)c1N1CCN(CCn2c(=S)[nH]c3ccccc3c2=O)CC1 the results were D3 antag -69*, D1 ag 0, D1 PAM -7, DRD3 agonist -2 and D1 antag -8.
CCN1CCN(c2ccc(NC(=O)COc3ccc(Cl)cc3C)cc2)CC1 was read as D3 antag -52* and DRD3 agonist -23.
Screening CSc1ccc(/C=C(\NC(=O)c2ccco2)C(=O)N2CCCCC2)cc1 returned D3 antag -8, D1 ag 0, D1 PAM 13, DRD3 agonist -4 and D1 antag 15.
`NC(=S)Nc1cccc2cc3ccccc3cc12` gave D3 antag inconclusive, D1 ag 19, D1 PAM -7, DRD3 agonist 3 and D1 antag 7.
CCN(CC)C(=O)c1cccc(NC(=O)c2ccc3c(=O)n4c(nc3c2)CCC4)c1 was read as D3 antag 7, D1 ag 1, D1 PAM -7, DRD3 agonist -6 and D1 antag -40*.
For OC1(c2cccc(F)c2)CCN(Cc2ccncc2)CC1 the results were D3 antag -78*, D1 ag 3, D1 PAM 2, DRD3 agonist -7 and D1 antag -1.
Cn1ncc2c(Nc3cccc(F)c3)ncnc21 was read as D1 ag 0, D1 PAM 0, DRD3 agonist 0 and D1 antag 9.
`COc1ccc(-c2cc(C(F)(F)F)n3nc(C(=O)Nc4sc5c(c4C#N)CCC(C)C5)cc3n2)cc1OC` (stereo not given) gave D1 ag -1, D1 PAM -3, DRD3 agonist -1 and D1 antag -10.
COc1ccc(-c2cc(C(F)(F)F)n3nc(C(=O)N4CCCCC4)cc3n2)cc1 was read as D3 antag 30, D1 ag 0, D1 PAM -3, DRD3 agonist 15 and D1 antag -11.
`CCN(CC)C(=O)c1ccc(CS(=O)(=O)Cc2ccccc2)cc1` gave D3 antag 7, D1 ag 7, D1 PAM 0, DRD3 agonist 1 and D1 antag -31*.
COCCN=C1N[C@@H](c2ccc(Br)cc2)C(C(=O)OC)=C(C)N1Cc1ccccc1 was read as D3 antag 14, D1 ag 34*!, D1 PAM -4, DRD3 agonist 0 and D1 antag -34*!.
For CN1CCN(C(=O)CSc2ccc(C(F)(F)F)cc2[N+](=O)[O-])CC1 the results were D3 antag 12, D1 ag 4, D1 PAM -10, DRD3 agonist -2 and D1 antag -65*.
`Cc1cc(C)cc(NC(=O)CN2C(=O)c3ccccc3Sc3ncccc32)c1` gave D1 ag 5, D1 PAM -3, DRD3 agonist -7 and D1 antag 4.
Screening CO[C@H]1C[C@H](O[C@@H]2/C(C)=C/C[C@@H]3C[C@@H](C[C@]4(CC[C@H](C)[C@@H](C5CCCCC5)O4)O3)OC(=O)[C@@H]3C=C(C)/C(=N/O)[C@H]4OC/C(=C\C=C\[C@@H]2C)[C@]43O)O[C@@H](C)[C@@H]1O returned DRD3 agonist -3.
O=C(Nc1nc(-c2ccc(F)cc2)cs1)C1CCN(C(=O)c2ccc(F)cc2)CC1 was read as D3 antag 14, D1 ag 10, D1 PAM -5, DRD3 agonist 6 and D1 antag -40*.
`COc1ccccc1CCC(=O)Nc1ccc(OC)c(S(=O)(=O)N2CCCCC2)c1` gave D3 antag -9, D1 ag 6, DRD3 agonist 13 and D1 antag -4.
For COc1ccc(C23CC4CC(CC(C4)C2)C3)cc1C(=O)NCCN(C)C the results were D3 antag -13, D1 ag 39*, D1 PAM -1, DRD3 agonist -4 and D1 antag 0.
Screening CCn1c2ccccc2c2cc(NC(=O)c3cc(C)on3)ccc21 returned D3 antag -14, D1 ag 0, D1 PAM -15, DRD3 agonist -3 and D1 antag -45*.
